Source: PubChem BioAssay AID1159580 (chemical genetic matrix, 2015)
Among all 5,500 compounds or so, about 2,000 (36%) were called active. About 18% were inconclusive and are not listed. No stated cut-off is given here; in the data, active means normalized growth mostly below about 0.91 (no sharp cut-off); inconclusive means no clear call, values can overlap the other calls; inactive means mostly above about 0.92. This is one part of the list.

Test: chemical genetic growth profiling, strain panel (AID 1159580);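 further: tested at 20 µM; growth read once vehicle control cultures reached saturation at 30 °C; 1 = growth at the plate median or of vehicle wells; lower values mean less growth of the strain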
Conditions: growth OD

Measured: normalized growth

COc1cc2c(cc1OC)C1(O)C(=O)c3ccc(O)c(C(=O)O)c3OC1CO2 (stereo not drawn)
inactive: S. cerevisiae deletion strains, locus YKL009W, strain mrt4, hits give low values 1.06 | S. cerevisiae deletion strains, locus YKL068W, hits give low values 0.983 | S. cerevisiae deletion strains, locus YKL085W, strain MDH1 (second series), hits give low values 0.975 | S. cerevisiae deletion strains, locus YKL085W, strain MDH1, hits give low values 0.975 | S. cerevisiae deletion strains, locus YKL160W, strain elf1, hits give low values 0.984 | S. cerevisiae deletion strains, locus YKL190W, strain CNB1, hits give low values 0.991 | S. cerevisiae deletion strains, locus YKR001C, strain vps1, hits give low values 1.01 | S. cerevisiae deletion strains, locus YKR026C, strain gcn3, hits give low values 0.99 | S. cerevisiae deletion strains, locus YKR091W, strain srl3, hits give low values 0.992 | S. cerevisiae deletion strains, locus YLL001W, strain dnm1, hits give low values 1 | S. cerevisiae deletion strains, locus YLL026W, hits give low values 0.993 | S. cerevisiae deletion strains, locus YLL041C, strain sdh2, hits give low values 0.998 | S. cerevisiae deletion strains, locus YLR027C, strain aat2, hits give low values 0.998 | S. cerevisiae deletion strains, locus YLR039C, strain RIC1, hits give low values 1.08 | S. cerevisiae deletion strains, locus YLR058C, strain SHM2, hits give low values 1.01 | S. cerevisiae deletion strains, locus YLR102C, strain apc9, hits give low values 0.975 | S. cerevisiae deletion strains, locus YLR113W, strain HOG1, hits give low values 0.982 | S. cerevisiae deletion strains, locus YLR221C, strain rsa3, hits give low values 1.02 | S. cerevisiae deletion strains, locus YLR258W, strain gsy2, hits give low values 0.99 | S. cerevisiae deletion strains, locus YLR262C, strain YPT6 (second series), hits give low values 1.02 | S. cerevisiae deletion strains, locus YLR262C, strain YPT6, hits give low values 1.08 | S. cerevisiae deletion strains, locus YLR268W, strain sec22, hits give low values 1.02 | S. cerevisiae deletion strains, locus YLR320W, strain mms22, hits give low values 1.01 | S. cerevisiae deletion strains, locus YLR330W, strain CHS5, hits give low values 1 | S. cerevisiae deletion strains, locus YLR342W, strain FKS1, hits give low values 1.02 | S. cerevisiae deletion strains, locus YLR357W, strain rsc2, hits give low values 0.987 | S. cerevisiae deletion strains, locus YLR370C, strain arc18, hits give low values 0.988 | S. cerevisiae deletion strains, locus YLR371W, strain rom2, hits give low values 1 | S. cerevisiae deletion strains, locus YLR384C, strain iki3, hits give low values 0.985 | S. cerevisiae deletion strains, locus YLR418C, strain cdc73, hits give low values 1 | S. cerevisiae deletion strains, locus YML016C, strain PPZ1, hits give low values 1.01 | S. cerevisiae deletion strains, locus YML032C, strain rad52, hits give low values 1.01 | S. cerevisiae deletion strains, locus YML120C, strain ndi1, hits give low values 1 | S. cerevisiae deletion strains, locus YML124C, strain tub3, hits give low values 0.99 | S. cerevisiae deletion strains, locus YMR058W, strain fet3, hits give low values 0.995 | S. cerevisiae deletion strains, locus YMR078C, strain ctf18, hits give low values 0.992 | S. cerevisiae deletion strains, locus YMR125W, strain sto1, hits give low values 0.983 | S. cerevisiae deletion strains, locus YMR129W, hits give low values 0.987 | S. cerevisiae deletion strains, locus YMR205C, strain PFK2, hits give low values 1.02 | S. cerevisiae deletion strains, locus YMR223W, strain ubp8, hits give low values 0.98 | S. cerevisiae deletion strains, locus YMR231W, strain pep5, hits give low values 0.994 | S. cerevisiae deletion strains, locus YMR307W, strain GAS1, hits give low values 1.18 | S. cerevisiae deletion strains, locus YNL067W, strain RPL9B, hits give low values 0.977 | S. cerevisiae deletion strains, locus YNL071W, strain lat1, hits give low values 0.991 | S. cerevisiae deletion strains, locus YNL128W, strain TEP1, hits give low values 1 | S. cerevisiae deletion strains, locus YNL153C, strain GIM3, hits give low values 0.991 | S. cerevisiae deletion strains, locus YNL183C, strain NPR1, hits give low values 0.94 | S. cerevisiae deletion strains, locus YNL209W, strain ssb2, hits give low values 0.989 | S. cerevisiae deletion strains, locus YNL233W, strain BNI4, hits give low values 0.996 | S. cerevisiae deletion strains, locus YNL248C, strain rpa49, hits give low values 0.974 | S. cerevisiae deletion strains, locus YNL250W, strain rad50, hits give low values 0.968 | S. cerevisiae deletion strains, locus YNL271C, strain bni1, hits give low values 0.99 | S. cerevisiae deletion strains, locus YNL298W, strain CLA4, hits give low values 0.985 | S. cerevisiae deletion strains, locus YNL307C, strain MCK1, hits give low values 0.984 | S. cerevisiae deletion strains, locus YNL322C, strain KRE1 (second series), hits give low values 1.01 | S. cerevisiae deletion strains, locus YNL322C, strain KRE1, hits give low values 0.988 | S. cerevisiae deletion strains, locus YNR049C, strain mso1, hits give low values 0.996 | S. cerevisiae deletion strains, locus YNR052C, strain pop2, hits give low values 0.999 | S. cerevisiae deletion strains, locus YOL006C, strain TOP1, hits give low values 1.38 | S. cerevisiae deletion strains, locus YOL012C, strain htz1 0.856 | S. cerevisiae deletion strains, locus YOL147C, strain pex11, hits give low values 0.995 | S. cerevisiae deletion strains, locus YOR001W, strain rrp6, hits give low values 1.02 | S. cerevisiae deletion strains, locus YOR061W, strain CKA2, hits give low values 1.05 | S. cerevisiae deletion strains, locus YOR069W, strain VPS5, hits give low values 0.989 | S. cerevisiae deletion strains, locus YOR070C, strain gyp1, hits give low values 0.984 | S. cerevisiae deletion strains, locus YOR080W, strain dia2, hits give low values 0.998 | S. cerevisiae deletion strains, locus YOR083W, strain WHI5, hits give low values 0.999 | S. cerevisiae deletion strains, locus YOR106W, strain vam3, hits give low values 0.997 | S. cerevisiae deletion strains, locus YOR136W, strain idh2, hits give low values 1 | S. cerevisiae deletion strains, locus YOR144C, strain elg1, hits give low values 0.994 | S. cerevisiae deletion strains, locus YOR184W, strain ser1, hits give low values 1.07 | S. cerevisiae deletion strains, locus YOR231W, strain MKK1, hits give low values 0.989 | S. cerevisiae deletion strains, locus YOR265W, strain rbl2, hits give low values 1.01 | S. cerevisiae deletion strains, locus YOR270C, strain vph1, hits give low values 1.01 | S. cerevisiae deletion strains, locus YOR290C, strain snf2, hits give low values 0.978 | S. cerevisiae deletion strains, locus YOR316C, strain cot1, hits give low values 0.976 | S. cerevisiae deletion strains, locus YPL051W, strain arl3, hits give low values 0.982 | S. cerevisiae deletion strains, locus YPL078C, strain atp4, hits give low values 0.98 | S. cerevisiae deletion strains, locus YPL106C, strain sse1, hits give low values 0.991 | S. cerevisiae deletion strains, locus YPL240C, strain hsp82, hits give low values 0.977 | S. cerevisiae deletion strains, locus YPL241C, strain CIN2, hits give low values 0.983 | S. cerevisiae deletion strains, locus YPL256C, strain CLN2, hits give low values 0.95 | S. cerevisiae deletion strains, locus YPR119W, strain clb2, hits give low values 0.973 | S. cerevisiae deletion strains, locus YPR141C, strain kar3, hits give low values 0.96 | S. cerevisiae deletion strains, locus YPR163C, strain tif3, hits give low values 0.997 | S. cerevisiae deletion strains, locus YPR167C, strain met16, hits give low values 1 | S. cerevisiae deletion strains, strain wtn01, hits give low values 1.03 | S. cerevisiae strains, strain wild type, hits give low values 1.04
